Results as given in PubChem BioAssay.

Assay: plasmodial surface anion channel blockers, osmotic lysis – cell-based, P. falciparum Indochina, OD700, 2 h, primary screen (AID 1155);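 further: lysis reports solute entry through the parasite surface anion channel PSAC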
Conditions: P. falciparum Indochina infected erythrocytes, higher = more signal, called active from +8 up or from −8 down

z-score, inactive:
CO[C@H]1COC(=O)[C@H](CCSC)NC(=O)CC=C[C@@H](C)[C@H](OC)COC(=O)[C@@H](OCc2ccccc2)C=C[C@@H]1C 0.191
COC(=O)[C@H](C)NC(=O)CCC1CC(OC(=O)NCCc2ccc(F)cc2)CC2(CCCC(COC(=O)NCCc3ccccc3OC)O2)O1 (stereo not given in full) 0.0923
CC(C)CN1CCc2nc(-c3ccccc3)c3c(c2C1)CO[C@@H](C)C3 0.711
CC(C)[C@@H](OCc1ccccc1)[C@H](C)CON=C1[C@H]2CCn3c(=O)n(-c4ccccc4)c(=O)n3[C@H]2[C@H](O)[C@@H]2O[C@H]12 -0.116
CON=C(C)CCN1CCc2nc(-c3ccccc3)c(-c3ccccc3)cc2C1 1.17
COc1ccc(OC[C@H]2CN3[C@@H](CC[C@@H](C)[C@@H]3c3ccc(Br)cc3)C(=O)O2)cc1 1.25
O=C(NN=C1C[C@@H](O)[C@@H](O)[C@@H]2[C@@H]3C(=O)N(c4ccc(F)cc4F)C(=O)[C@@H]3CC[C@H]12)OCc1ccccc1 1.29
COC(=O)[C@H](C)NC(=O)CCC1CC(OC(=O)NCc2cccc3ccccc23)CC2(CCCC(COC(=O)NCc3ccccc3)O2)O1 (stereo not given in full) -0.254
O=C1C2=CC[C@H]3C(=O)N(C4CCCCC4)C(=O)[C@H]3[C@H]2[C@H](O)[C@@H]2O[C@H]12 -0.153
C#CCCCON=C1C[C@@H](O)[C@@H](O)[C@@H]2[C@@H]3C(=O)N(C[C@@H]4CCCO4)C(=O)[C@@H]3CC[C@H]12 0.189
